D1 ag = Allosteric Agonists of the Human D1 Dopamine Receptor: qHTS | hit rate 1% among 360,000 | activation, % at 2 µM | D(1A) dopamine receptor (Homo sapiens), P21728 | HEK293 T-REx D1 cells, calcium flux, agonist mode; also: 0% is about no effect
Target sequence (P21728 whole entry, looked up): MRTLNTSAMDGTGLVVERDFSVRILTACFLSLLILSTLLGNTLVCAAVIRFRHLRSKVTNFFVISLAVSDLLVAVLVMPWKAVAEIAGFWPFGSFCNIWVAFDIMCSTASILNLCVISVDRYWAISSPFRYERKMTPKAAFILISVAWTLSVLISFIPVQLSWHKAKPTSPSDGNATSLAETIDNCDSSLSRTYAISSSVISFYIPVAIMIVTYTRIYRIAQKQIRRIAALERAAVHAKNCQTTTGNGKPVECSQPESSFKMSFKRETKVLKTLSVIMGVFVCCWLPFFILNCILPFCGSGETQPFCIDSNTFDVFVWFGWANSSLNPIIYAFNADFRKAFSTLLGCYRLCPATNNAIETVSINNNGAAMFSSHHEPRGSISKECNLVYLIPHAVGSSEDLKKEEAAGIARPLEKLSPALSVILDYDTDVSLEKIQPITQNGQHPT
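Agonism was scored from calcium flux recorded over 180 s (1 read/s) after pintool compound addition, following a 10-cycle baseline. Cells were inducible force-coupled HEK293 TREx D1, plated overnight at 30 C and loaded with no-wash calcium dye.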
TRHR ag = qHTS for Small Molecule Agonists and Allosteric Enhancers of Human TRH Receptor: Primary Screen for Agonists; hit rate 0.18% among 360,000; TRHR cells, calcium flux fluo-8, FDSS agonist mode; activation, % at 2 µM; also: 0% is about no effect
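Steps: seed TRHR cells overnight; add fluo-8 no-wash Ca dye, RT 30 min–1.5 h; record 10 s baseline; pin-transfer compounds; monitor fluorescence 1 cycle/s for the agonist window. Calcium increases flag candidate agonists.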
D1 antag = Antagonist of Human D 1 Dopamine Receptor: qHTS. D(1A) dopamine receptor (Homo sapiens), P21728. HEK293 TREx D1 cells, calcium flux, dopamine EC80; active compounds read low. activity change, negative = inhibition, % at 10 µM. hit rate 3.2% among 360,000. AID 504652, 2011; in the data active = activity change below about -30%; also: % is scaled to controls: 0 for no effect and ±100 for the full control effect
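Allosteric or orthosteric antagonism assessed as attenuation of the calcium response to EC80 dopamine, added 180 s after compound, in induced HEK293 Trex D1 cells loaded with no-wash calcium dye.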
TRHR enhancer = qHTS for Small Molecule Agonists and Allosteric Enhancers of Human TRH Receptor: Primary Screen for Enhancers; TRHR cells, fluo-8 calcium fluorescence, EC20 TRH enhancement; enhancement, % at 2 µM; hit rate 0.66% among 360,000; AID 493056, 2011; in the data active = enhancement above about 30%; also: 0% is about no effect
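TRHR-expressing cells loaded with fluo-8 calcium dye were read kinetically (ex 480/em 530) during compound addition, then stimulated with an EC20 of TRH (10 nM final). Enhancement of the Gq-mediated intracellular calcium response was scored.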
D1 potentiator = Potentiators of Human D1 Dopamine Receptor: qHTS. D(1A) dopamine receptor (Homo sapiens), P21728. potentiation, % at 10 µM. hit rate 0.036% among 360,000. HEK293 TREx D1 cells, calcium flux, dopamine EC20 potentiation; in the data active = potentiation above about 30%; also: 0% is about no effect
* hit, by the source's call. Compounds with a hit are over-represented: about 4.7% of the library has one in this group of screens. Rule as the data show it, unless noted: active = activation above about 30%; inactive = the rest.

Results for CCOC(=O)N1CCC(NS(=O)(=O)c2ccc(C)cc2)CC1 ?
D1 ag: 6.1; TRHR ag: -2.0; D1 antag: -39.0*; TRHR enhancer: 0.3; D1 potentiator: -4.1

How did CCOC(=O)C(=O)Nc1nccs1 do in these assays?
D1 ag: 0.3; TRHR ag: 0.4; D1 antag: -33.7*; TRHR enhancer: 1.9; D1 potentiator: -3.2

What do the screens show for `O=C(CCn1nnc2ccccc21)Nc1nnc(-c2ccccc2F)s1`?
D1 ag: 4.9; TRHR ag: 0.3; D1 antag: -12.4; TRHR enhancer: -4.2; D1 potentiator: -4.0

Results for Cc1ccc(C(=O)OC2OC(=O)C(Cl)=C2N2CCOCC2)cc1 (stereo not given) ?
D1 ag: 9.2; TRHR ag: 0.6; D1 antag: -16.7; TRHR enhancer: 30.4*; D1 potentiator: -4.5

What do the screens show for `Cc1nc2n(c(=O)c1CCN1CCC(c3noc4cc(F)ccc34)CC1)CCCC2`?
TRHR ag: -0.7; D1 antag: -75.0*; TRHR enhancer: -2.4

How did COc1ccc(-c2nc3ccccc3nc2-c2ccc(OC)c(OC)c2)cc1OC do in these assays?
D1 ag: 5.3; TRHR ag: 0.0; D1 antag: 8.9; TRHR enhancer: 20.1; D1 potentiator: -3.0

Results for CCCN(CCC)CCNC(=O)c1cc2c(=O)oc3ccc(C)cc3c2s1 ?
D1 ag: 2.5; TRHR ag: 0.2; D1 antag: 2.6; TRHR enhancer: -3.0; D1 potentiator: -1.2

Results for COc1ccc(C)cc1Nc1nc2c(S(=O)(=O)c3cc(C)ccc3C)nnn2c2ccsc12 ?
D1 ag: 1.2; TRHR ag: -0.2; D1 antag: -5.2; TRHR enhancer: 3.4; D1 potentiator: 2.7

What do the screens show for `N#C/C(=C\c1cc(Cl)c(OCc2ccc(Cl)cc2)c(Cl)c1)C(N)=O`?
D1 ag: 7.2; TRHR ag: 0.8; D1 antag: -43.4*; TRHR enhancer: 4.6; D1 potentiator: -14.2

What do the screens show for `Cc1noc(C)c1-c1ccc2ncnc(NCc3cccc(-c4ccccc4)c3)c2c1`?
D1 ag: 15.9; TRHR ag: 0.8; D1 antag: -33.9*; TRHR enhancer: 1.4; D1 potentiator: -6.5

Results for COc1cccc(C(=O)NC(C)c2ccc(Br)cc2)c1 (stereo not given) ?
D1 ag: 7.9; TRHR ag: 0.1; D1 antag: 2.3; TRHR enhancer: -3.4; D1 potentiator: -2.3

Results for COc1ccc(S(=O)(=O)N2CCC(C(=O)NCc3ccc(C)cc3)CC2)cc1 ?
D1 ag: 0.4; TRHR ag: 0.0; D1 antag: 16.0; TRHR enhancer: 3.9; D1 potentiator: 1.0

What do the screens show for `CCOC(=O)C1CCN(S(=O)(=O)c2ccc(NC(=O)c3ccco3)cc2)CC1`?
D1 ag: 2.3; TRHR ag: -0.9; D1 antag: -32.6*; TRHR enhancer: 1.1; D1 potentiator: -6.3

Results for CCc1nnc(NC(=O)CSc2ncnc3c2oc2ccccc23)s1 ?
D1 ag: 1.6; TRHR ag: 0.3; D1 antag: 3.1; TRHR enhancer: 6.7; D1 potentiator: -0.3

How did COC(=O)C1CCN(c2nc3ccccc3nc2C(C#N)C(=O)OCC(C)C)CC1 (stereo not given) do in these assays?
D1 ag: 5.4; TRHR ag: 3.6; D1 antag: 8.7; TRHR enhancer: -6.3; D1 potentiator: -9.9

How did Cc1ccc(-c2nnc(Nc3ccc(C(N)=O)cc3)c3ccccc23)cc1S(=O)(=O)N1CCCCC1 do in these assays?
D1 ag: 2.2; TRHR ag: -1.7; D1 antag: -21.3; TRHR enhancer: -2.2; D1 potentiator: 1.3

How did O=S(=O)(c1ccc(F)cc1)N1CCC(N2CCCCCC2)CC1 do in these assays?
D1 ag: 2.2; TRHR ag: 0.4; D1 antag: 10.1; TRHR enhancer: 2.3; D1 potentiator: 1.6

Screening results (PubChem)
